Assay outcomes deposited in PubChem BioAssay by The Scripps Research Institute Molecular Screening Center.
GalR3 antagonist = human GalR3 antagonism. O60755. HEK293 GalR3-CNG cAMP membrane potential fluorescence; galR3 body fused to GalR1 C-terminus. inhibition, % at 3 µM. 0.44% of 360,000 active. AID 651719;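 active means inhibition above the screen-wide average plus 3 SD, cut at about 13% in these data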;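 further: forskolin and galanin both at EC90 stimulate the cells; cAMP rise reported by CNG channel membrane potential dye signal; 0% = forskolin plus galanin with DMSO and 100% = forskolin alone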
Target sequence (O60755 1-299 limits assumed): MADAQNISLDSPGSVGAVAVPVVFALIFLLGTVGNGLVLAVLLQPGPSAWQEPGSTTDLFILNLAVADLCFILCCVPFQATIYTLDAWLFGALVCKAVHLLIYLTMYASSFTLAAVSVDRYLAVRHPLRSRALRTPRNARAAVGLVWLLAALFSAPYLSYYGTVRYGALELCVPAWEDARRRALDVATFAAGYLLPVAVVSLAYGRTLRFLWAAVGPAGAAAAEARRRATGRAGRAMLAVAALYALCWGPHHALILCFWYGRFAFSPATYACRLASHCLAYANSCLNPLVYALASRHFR
NCOA3 inh = inhibitors of human steroid receptor coactivator 3 (SRC3) | Q9Y6Q9 | HEK293 GAL4-SRC3 luciferase reporter, luminescence | inhibition, % at 3.6 µM | 0.17% of 360,000 active | AID 588352;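 active means inhibition above a per-campaign cutoff, the mean of all compounds plus 3 SD, cut at about 60% in these data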;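 further: 0% = DMSO-treated cells and 100% = gossypol-treated cells at 36 µM; higher means less SRC3-driven luciferase light from the GAL4 reporter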
NCOA2 inhibitor = human SRC2 (NCOA2) inhibition; HEK293 GAL4-SRC2 luciferase reporter, luminescence; inhibition, % at 9 µM; 0.17% of 370,000 active; AID 651957;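 active means inhibition above the mean inhibition of all tested compounds plus 3 SD, set per campaign, cut at about 52% in these data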;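 further: 0% = DMSO treated cells and 100% = cells given Gossypol at 36 µM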
COUP-TFII inh = NR2F2 (human) inhibition, primary screen | inhibition, % at 8.6 µM | 0.7% of 370,000 active | HEK293T NGFI-A luciferase reporter, luminescence;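 active means inhibition above a per-plate cutoff, mean inhibition of test wells between control levels plus 3 SD, cut at about 38% in these data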;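 further: cells cotransfected with COUP-TFII expression vector driving the NGFI-A reporter; 0% = median of COUP-TF2 test wells and 100% = reporter-only cells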
NR5A2 inv ag = inverse agonists of human LRH-1 (NR5A2); O00482; HEK293T StAR-luciferase reporter, LRH-1 transfected, 24 h; inhibition, % at 3.6 µM; 0.13% of 360,000 active;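 active means inhibition above the mean inhibition of all tested compounds plus 3 SD, cut at about 73% in these data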;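 further: 0% = DMSO wells and 100% = reporter-only cells lacking LRH-1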
NCOA1 inh = inhibitors of human steroid receptor coactivator 1 (SRC1); Q15788; HEK293 GAL4-SRC1 luciferase reporter, luminescence; inhibition, % at 3.6 µM; 0.12% of 360,000 active; AID 588354;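 active means inhibition above the campaign mean plus 3 SD, with each screening campaign given its own cutoff, cut at about 60% in these data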;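 further: 0% = DMSO treated cells and 100% = gossypol at 36 µM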
* hit, by the source's call; i = inactive; nt = not tested or not shown; ! = not confirmed by another sample. Hits are enriched below; roughly 1.1% of the tested compounds scored in any of these assays.

SMILES	GalR3 antagonist	NCOA3 inh	NCOA2 inhibitor	COUP-TFII inh	NR5A2 inv ag	NCOA1 inh
CCOc1cc(/C=N/NC(N)=O)cc(Br)c1OCC(=O)Nc1cccc2ccccc12	44*	8	-25	-14	17	-28
CCOC(=O)c1cc2c(C)n(-c3ccc(OCC)cc3)c(C)c2ccc1=O	-3	-5	13	-2	-8	-16
COc1ccc(-n2c(C)c(C(C)=O)c3cc(OC(C)=O)ccc32)cc1	-9	59	32	27	31	62*
CC(=O)Nc1cccc(-c2cnc(N)c(C(=O)c3cccnc3)n2)c1	nt	78*	nt	nt	75*	79*
CCCOC(=O)c1ccc(Oc2cn[nH]c2-c2ccc(O)cc2O)cc1	3	4	14	26	4	1
Cc1ccc(-c2nc(NC(=O)c3nn(C)cc3[N+](=O)[O-])sc2C)cc1	-3	4	52*	30	44	-18
COC(=O)[C@]12C[C@H](CC(=O)NCc3ccc(OC)c(OC)c3)C(=O)N(Cc3cccc4ccccc34)C1=C[C@H](C1CCCC1)O[C@@H]2C	nt	nt	18	26	nt	nt
CCn1cc([N+](=O)[O-])c(C(=O)N2N=C(c3ccc(O)c(OC)c3)CC2c2ccccc2O)n1 (stereo not drawn)	-1	-10	6	0	23	-10
Nc1nc2c(ncn2[C@@H]2O[C@H](C(=O)N[C@@H](Cc3ccccc3)C(=O)NCC3CCCCC3)[C@@H](O)[C@H]2O)c(=O)[nH]1	-2	nt	-9	-6	nt	nt
O=C(Nc1ccc(NC(=O)c2cccs2)cc1)c1cccs1	0	-83	-75	-39	-76	-46
O=C(CN1C(=O)c2ccccc2S1(=O)=O)c1ccc(OC(F)F)cc1	nt	12	nt	nt	31	36
CC(C)N1CCCCC(NC(=O)c2cccc(C(F)(F)F)c2)C1=O (stereo not drawn)	nt	nt	12	-3	nt	nt
COc1ccc(Cc2nnc(N/N=C/c3ccc(O)cc3)[nH]c2=O)cc1OC	-6	69*	53*	17	6	22
C[n+]1c2cc(N)ccc2cc2ccc(N)cc21	-3	-71	-229	-35	74*!	-111
Cn1c(/C=C/c2ccc(Cl)cc2Cl)c([N+](=O)[O-])c(=O)n(C)c1=O	-10	75*	-19	-18	6	46
COC(=O)c1c(-c2ccccc2OC)sc2ccc(OC)cc12	-4	5	0	-1	0	8
COc1cccc2[nH]c(=O)c(-c3ccccc3)cc12	-9	83*	-44	-31	-98	-61
COC(C(=O)C(O)C(C)O)C1Cc2cc3cc(OC4CC(OC5CC(O)C(O)C(C)O5)C(O)C(C)O4)c(C)c(O)c3c(O)c2C(=O)C1OC1CC(OC2CC(OC3CC(O)C(OC)C(C)O3)C(O)C(C)O2)C(O)C(C)O1 (stereo not drawn)	-5	86*	32	-11	98*	75*
C[C@H]1[C@H](c2ccccc2)Oc2cccc(NCCc3ccccc3)c2S(=O)(=O)N1Cc1cccc(F)c1	3	nt	2	-23	nt	nt
COc1cc(/C=N/NC(N)=O)cc(Br)c1OCc1ccccc1C	3	9	11	-18	21	-12
NS(=O)(=O)c1ccc(Sc2nc3ccccc3s2)c([N+](=O)[O-])c1	0	62*	39	17	56	24
CCCN(CC)c1ncnc2[nH]ncc12	-7	65*	55*	14	41	65*
CN(C)CCN1C(=O)c2cccc3cc([N+](=O)[O-])cc(c23)C1=O	-7	-30	i	-92	82*	31
CCC(C)N(CC(=O)Nc1cccc(C)c1C)C(=O)CCl (stereo not drawn)	nt	62*	nt	nt	42	62*
O=C1Cc2c([nH]c3ccc([N+](=O)[O-])cc23)-c2ccccc2N1	-4	73*	35	38*	7	-9
SMILES	GalR3 antagonist	NCOA3 inh	NCOA2 inhibitor	COUP-TFII inh	NR5A2 inv ag	NCOA1 inh
CN1C2=NC(c3ccccc3)CC(=O)N2/C(=C\c2ccccc2)C1c1ccccc1C(F)(F)F (stereo not drawn)	nt	nt	nt	8	nt	nt
O=[N+]([O-])c1cc(C(F)(F)F)ccc1N1CCN(S(=O)(=O)c2ccc3ccccc3c2)CC1	16*	6	6	17	17	6
O=C(N/N=C/c1c(O)ccc2ccccc12)c1cccnc1	-16	77*	36	-21	92*	57
COC(=O)c1cn(NC(=O)c2cc([N+](=O)[O-])ccc2F)c(=O)c2ccccc12	-3	78*	59*	28	76*	70*
O=c1c2c(n3nnnc3n1-c1ccccc1)-c1ccccc1CC21CCCC1	14*	-9	3	-5	3	3
CC1CCN(Cc2c(C(=O)N/N=C/c3cc(Br)ccc3O)nnn2-c2nonc2N)CC1	-9	68*	17	-10	8	41
CCC(=O)Nc1cccc(C(=O)/C=C/c2cc(Br)ccc2OC)c1	-2	79*	64*	10	73*	49
CCc1nc2ccc(C(=O)N3CCN(c4ccccc4)CC3)cn2c1N(CCC(C)C)CCN(C)C	-10	-1	-9	12	6	1
Brc1ccc2c(c1)CN1CCCC1=N2	-11	39	-1	11	45	61*
Cn1c(=O)n(C)c2cc(CNC(=O)[C@H]3O[C@@H](n4cnc5c(N)ncnc54)[C@H](O)[C@@H]3O)ccc21	8	-13	1	-7	12	-3
Cc1ccc(S(=O)(=O)/N=C2\C=C(Nc3ccc(O)cc3)C(=O)c3ccccc32)cc1	nt	92*	nt	nt	95*	90*
CCCc1c(-c2cccc(Br)c2)ncn1CCc1ccccc1OC	-7	nt	13	6	nt	nt
CC(=O)NC(CC(=O)OCC(=O)c1c(N)n(CC(C)C)c(=O)n(C)c1=O)c1ccccc1 (stereo not drawn)	-2	-8	29	-15	-32	6
CC(C)C[C@H]1CNC(=O)C(=O)N1C[C@@H]1CCCN1C[C@H](Cc1ccccc1)N1C[C@H](CC(C)C)N(CC2CCCCC2)C(=O)C1=O	-5	nt	4	9	nt	nt
O=[N+]([O-])c1ccc(O)c(/C=N/Nc2nc3ccccc3[nH]2)c1	6	64*	8	-34	91*	17
CC(C)CC(=O)/C(=C\c1ccc(Cl)cc1Cl)n1cncn1	nt	71*	nt	nt	27	47
O=C(c1ccc(Cl)c(S(=O)(=O)N2CCc3ccccc32)c1)N1CCN(c2ccccc2O)CC1	-4	-15	23	0	5	0
C/C=C/c1cnc2c(c1)C(=O)N([C@H](C)CO)C[C@@H](C)[C@@H](CN(C)C(=O)NC1CCCC1)O2	2	6	16	15	-15	-8
CCN(CC)c1ccc(NC(=O)CCCCCN2C(=O)c3ccccc3C2=O)cc1	-5	-27	4	33	-6	2
C[C@@H]1CCN(C2CC2)S(=O)(=O)c2ccc(N3CCC[C@@H]3CO)cc2O1	nt	nt	-2	-6	nt	nt
Cc1cc2c(Nc3ccccc3)ncnc2s1	0	6	-24	-7	-10	3
O=S(=O)(c1ccc(Cl)cc1)N1CCCC1c1nc(-c2ccc(Cl)cc2)no1 (stereo not drawn)	-4	7	95*	3	-1	-3
Cc1ccccc1-n1nc(C)c2cc(C(=O)N3CCOCC3)sc21	-5	-4	-12	3	19	-29
Cc1cc(C)c(S(=O)(=O)/N=C2/C=C(Sc3ncn[nH]3)C(=O)c3ccccc32)cc1C	-7	71*	62*	62*	64	36
